Source: PubChem (National Center for Advancing Translational Sciences (NCATS))
HP1b binding inh: HP1-beta chromodomain-methylated histone interaction inhibition; AlphaScreen HP1-beta / biotin-H3K9me3 peptide binding; P83916; 390,000 tested, 0.56% active; Potency, µM (titrated, usually from 114 µM), inactives show at the top dose activity change, negative = inhibition, most hits filed as inhibitors; further: potency means the concentration at half of the fitted maximal effect; nearly all actives have a fitted effect of over 70% in size
Target sequence (P83916 whole entry, looked up): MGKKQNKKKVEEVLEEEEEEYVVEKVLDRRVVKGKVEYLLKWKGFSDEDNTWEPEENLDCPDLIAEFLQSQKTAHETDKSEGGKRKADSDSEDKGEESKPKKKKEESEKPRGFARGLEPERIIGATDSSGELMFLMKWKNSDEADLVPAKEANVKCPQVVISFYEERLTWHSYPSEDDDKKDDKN
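HP1-beta protein (50 nM final) preincubated 30 min at room temperature with biotinylated H3(1-18)K9me3 peptide (50 nM) in PBS pH 7.4, 0.01% Tween-20, then compound added for 30 min. AlphaScreen streptavidin donor/nickel chelate acceptor beads (10 ug/mL final), 30 min dark, luminescence read.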
JMJD2A Tudor inh: inhibitors of human JMJD2A Tudor domain; O75164; AlphaScreen JMJD2A-Tudor / H3K4me3 peptide binding; Potency, µM (series often up to 114 µM), for inactives: at the top dose activity change, negative = inhibition, usual class: inhibitors; 390,000 tested, 4.4% active; AID 504339; further: potency means the concentration at half of the fitted maximal effect; on the % scale 0 is the no-effect control and ±100 the full control effect; nearly all actives have a fitted effect of over 50% in size
CtBP-E1A blk: inhibitors of CtBP/E1A interaction | AlphaScreen GST-E1A/His-CtBP binding, 1536-well; stronger effect = lower value | activity change, % (test concentration not listed) | 340,000 tested, 0.49% active | AID 651724; in the data active means activity change below about -65%; inconclusive means mostly about -30% to -63%; further: on the % scale 0 is the no-effect control and ±100 the full control effect
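In 5 uL wells, 23 nL compound meets equimolar GST-E1A and His-CtBP (5X stock 125 nM each) for 2 h, 37 °C. Beads (5X, 50 ug/mL) then 1 h, 37 °C, dark.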
Six1-Eya2 blk: blocks human Six1 binding to Eya2; activity change, % (test concentration not listed); 360,000 tested, 0.56% active; Q15475+O00167; AlphaScreen GST-Six1/His-Eya2 binding, biochemical; stronger effect = lower value; AID 651725; in the data active means activity change below about -65%; inconclusive means mostly about -30% to -63%; further: on the % scale 0 is the no-effect control and ±100 the full control effect
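Homogeneous AlphaScreen proximity assay pairing GST-Six1 with His-tagged Eya2 (added as 5X mix: 250 nM and 500 nM) in 50 mM Tris pH 8.0, 300 mM NaCl, 1 mM TCEP. Glutathione donor and nickel acceptor beads; 1 h, 37 °C, dark.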
BAZ2B inh: BAZ2B (human) inhibition. Q9UIF8. Potency, µM (doses to about 114 µM), inactives show at the top dose activity change, negative = inhibition, actives largely listed as inhibitors. AlphaScreen BAZ2B-H3K14Ac peptide displacement. 360,000 tested, 4.4% active; further: potency means the concentration at half of the fitted maximal effect; on the % scale 0 is the no-effect control and ±100 the full control effect; nearly all actives have a fitted effect of over 60% in size
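Multi-concentration screen (max 110 uM) measuring displacement of acetylated histone H3 peptide from BAZ2B by AlphaScreen, using 50 nM protein, 50 nM peptide and 10 ug/mL streptavidin donor plus Ni-chelate acceptor beads.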
G9a inh: G9a (human) methyltransferase inhibition; G9a H3K9 monomethylation, AlphaScreen, 2 h; Potency, µM (top dose mostly 102 µM), for the others: top-dose activity, negative = inhibition, hits mostly inhibitors; 350,000 tested, 8.8% active; AID 504332; further: potency means the concentration at half of the fitted maximal effect; on the % scale 0 is the no-effect control and ±100 the full control effect; nearly all actives have a fitted effect of over 75% in size
Target sequence (Q96KQ7 913-1193 limits assumed): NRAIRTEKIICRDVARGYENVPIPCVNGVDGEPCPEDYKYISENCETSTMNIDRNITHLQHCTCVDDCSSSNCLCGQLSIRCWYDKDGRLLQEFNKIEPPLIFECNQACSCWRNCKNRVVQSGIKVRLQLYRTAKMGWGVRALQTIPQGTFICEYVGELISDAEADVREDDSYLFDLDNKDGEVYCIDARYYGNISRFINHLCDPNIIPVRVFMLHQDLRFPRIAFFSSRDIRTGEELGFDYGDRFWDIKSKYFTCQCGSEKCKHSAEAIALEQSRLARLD
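G9a (20 nM) was preincubated 15 min with compound, then reacted 2 h at room temperature with 500 nM biotin-H3K9 peptide and 20 µM SAM. Monomethyl-H3K9 detected by AlphaScreen using anti-H3K9me1 antibody.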
* hit, by the source's call; u = inconclusive; x = no result shown; ! = a repeat was not active; [ ] = another dose, or the depositor's remark. This is a sample that favours compounds with a hit; in the whole collection about 10% have one here. Unless noted, the call rests on the fitted dose curve; in most records, active means well fitted inhibition curve with a large enough effect; inconclusive means small, poorly fitted or top-dose-only effect; inactive means no such curve, though single readings can be large or run the other way.

SMILES	HP1b binding inh	JMJD2A Tudor inh	CtBP-E1A blk	Six1-Eya2 blk	BAZ2B inh	G9a inh
CC(C)c1nc2sc3c(SCC(=O)NCc4ccco4)ncnc3c2c2c1CCC2	-5%	56µM*	-25	-26	56µM*	45µM*
CC(=O)Nc1ccc(N2C(=O)CC(N3CC(C)OC(C)C3)C2=O)cc1 (stereo not given)	53%	-13%	4	12	8%	22µM*
CCOC(=O)CNC(=S)n1cnc(N)n1	25%	-8%	18	0	79µM*	6%
CCOc1ccccc1CNC(=O)CCn1c(=O)c2cccn2c2ccc(F)cc21	78%	3%	x	x	5%	4%[59 µM]
Cc1cc2c(cc1NC(=O)c1ccccc1Cl)n(C)c(=O)c(=O)n2C	-2%	-2%	x	x	-10%	13%[59 µM]
Cc1cc(C)c2c(c1)/C(=N/NC(=O)c1cc(C)oc1C)CCC2	24%	6%	17	4	-30%	14%[59 µM]
O=C(O)c1cccc(NC(=S)NC(=O)c2ccc(-c3ccccc3)cc2)c1	16%	-3%	2	1	-36%	35µM*
O=C1NCCCCC1NC1CC(=O)N(c2ccccc2)C1=O (stereo not given)	34%	-7%	5	0	-6%	-31%[59 µM]
Cc1ccc(OCC(=O)c2cc(C)n(-c3cc(C)on3)c2C)c([N+](=O)[O-])n1	-9%	-32%	0	5	u	50µM*
Cc1ccc2cccc(OC(=O)c3ccc4c(c3)OCCO4)c2n1	27%	u	2	0	x	8.9µM*
Cc1ccc(S(=O)(=O)CC(=O)Nc2nc(C(C)(C)C)cs2)cc1	16%	-5%	5	-4	-6%	40µM*
Cc1ccc(N2C(=O)C(CN3CCCCC3)C2c2ccccc2)cc1 (stereo not given)	89µM*	-21%	0	2	-7%	8%[59 µM]
CCOC(=O)Cc1csc(NC(=O)Cc2ccccc2)n1	27%	-9%	-21	7	-16%	u
CCOC(=O)C(=O)N1CCN(c2nc(-c3ccc(Cl)cc3)cs2)CC1	u	-22%	-12	-14	u	40µM*
COc1cc(CNC2CCCCCCC2)cc(Cl)c1OC	19%	-3%	-5	2	12%	1%
Cn1nnnc1Sc1ncnc2scc(-c3cccc4c3sc3ccccc34)c12	27%	40µM*!	x	x	x	x
CC(C)[C@H]1COC(c2cc(Cl)cc(Cl)c2)=N1	x	x	x	x	x	20%
COc1ccc(-n2ccnc2SCC(=O)Nc2nnc(C)s2)cc1	17%[57 µM]	-21%	x	x	-1%	0%[59 µM]
C=C1Cn2c(nnc2-c2ccc(Cl)cc2)S1	55%	-1%	4	-3	3%	u
COc1ccc(NC(=O)Nc2ccc(N(C)C)cc2)cc1	u	-35%	-12	-23	u	3.5µM*
Cc1ccc2nc(N(CCCN(C)C)C(=O)c3ccc(S(=O)(=O)N4CCOCC4)cc3)sc2c1	12%	-14%	-12	-5	-11%	-2%
Cc1ccc(S(=O)(=O)Nn2c(O)c(C=C3N=c4ccccc4=N3)sc2=S)cc1	-18%	u	-29	-5	-30%	u
COc1ccc(NC(=O)Nc2ccccc2F)cc1	23%	-6%	13	0	12%	11%
CCCc1nc(SCC(=O)NCc2ccco2)c2c(=O)n(C)c(=O)n(C)c2n1	25%	-24%	-7	-1	1%	45µM*
CNC(=S)Nc1ccc(OCc2ccccc2)cc1	20%	-19%	4	-9	-35%	-44%
Cc1ccc(-c2nc(CS(=O)CC(=O)N3CCN(c4ccccc4)CC3)c(C)o2)cc1 (stereo not given)	15%	-21%	-5	-5	u	u
CC(C)C[C@@H](CN1CCC[C@@H]1CN1C(=S)NC[C@@H]1Cc1ccc(O)cc1)N1C[C@H](Cc2ccc(O)cc2)N(CC2CCCCCC2)C1=S	x	x	-26	4	x	x
O=[N+]([O-])c1cc(C(F)(F)F)cc([N+](=O)[O-])c1NCCCNc1ccc([N+](=O)[O-])c2cccnc12	-38%	u	-28	-29	-37%	3.5µM*
